Test results taken from PubChem BioAssay (NCATS).
Inconclusive results are not listed. The source made the active and inactive calls. Calls follow the shape of the dose curve; as a rule, active = well fitted curve in the direction sought with a large enough effect; inconclusive = small, poorly fitted or top-dose-only effect, or another doubt; inactive = no such curve, though single readings can be large; an effect the other way counts as inactive or inconclusive.

Tests used:
CRL-7250 = normal cell line; assay: Cytotoxic Profiling of Annotated Libraries Using Quantitative High-Throughput Screening (AID 1296008); settings: Five cell lines viability, CellTiter-Glo ATP luminescence, 48-72 h; max response: hits give low values; also: nearly all actives have a fitted effect of over 60% in size; also: potency is read from the fitted curve at half-maximal effect; as to max response: % is scaled to controls: 0 for no effect and ±100 for the full control effect
In short: (§1)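 Cytotoxicity was measured as CellTiter-Glo ATP luminescence, read after 10 min at room temperature. Compound treatment of the cells lasted 48 or 72 hr at 37 degrees Celsius in a qHTS format.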

HEK293 = assay: as above; settings: Five cell lines viability, CellTiter-Glo ATP luminescence, 48-72 h; max response: hits give low values
In short: as §1

HaCat [1] = assay: as above; settings: Five cell lines viability, CellTiter-Glo ATP luminescence, 48-72 h; max response: hits give low values
In short: as §1

NIH3T3 = assay: as above; settings: Five cell lines viability, CellTiter-Glo ATP luminescence, 48-72 h; max response: hits give low values
In short: as §1

C33A = assay: Primary qHTS to identify gynecologic anti-cancer compounds using libraries of approved drugs and bioactive compounds (AID 1345084); settings: Gynecologic cancer cell panel viability, ATPlite luminescence, 48 h; series mostly up to 57.5 µM; also: nearly all actives have a fitted effect of over 55% in size; also: potency is read from the fitted curve at half-maximal effect
In short: (§2)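 Luminescence from the ATPlite ATP-monitoring reagent indicates viable cell number; lower signal means cytotoxicity. Cells received compound 16 h after seeding and were exposed for 48 h across five concentrations.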

Es-2 = assay: as above; settings: Gynecologic cancer cell panel viability, ATPlite luminescence, 48 h; series mostly up to 57.5 µM
In short: as §2

Hek293T = assay: as above; settings: Gynecologic cancer cell panel viability, ATPlite luminescence, 48 h, control line for the selectivity index; series mostly up to 57.5 µM
In short: as §2

OV90 = assay: as above; settings: Gynecologic cancer cell panel viability, ATPlite luminescence, 48 h; series mostly up to 57.5 µM
In short: as §2

CASKI = assay: as above; settings: Gynecologic cancer cell panel viability, ATPlite luminescence, 48 h; series mostly up to 57.5 µM
In short: as §2

PA-1 = assay: as above; settings: Gynecologic cancer cell panel viability, ATPlite luminescence, 48 h; series mostly up to 57.5 µM
In short: as §2

SKOV3 = assay: as above; settings: Gynecologic cancer cell panel viability, ATPlite luminescence, 48 h; series mostly up to 57.5 µM
In short: as §2

HeLa = assay: as above; settings: Gynecologic cancer cell panel viability, ATPlite luminescence, 48 h; series mostly up to 57.5 µM
In short: as §2

JEG-3 = assay: as above; settings: Gynecologic cancer cell panel viability, ATPlite luminescence, 48 h; series mostly up to 57.5 µM
In short: as §2

HACAT [2] = assay: qHTS assay to identify novel small-molecules to repurpose for Merkel cell carcinoma treatment (AID 1296009); settings: MCC and control cell lines, CellTiter-Glo viability, 72 h; at 44.8 µM (top of the series) unless noted; also: nearly all actives have a fitted effect of over 60% in size
In short: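 After compound transfer in DMSO, plates were kept 72 hr at 37 degree celsius. Luminescent ATP signal from CellTiter-Glo served as viability measure, normalized against DMSO and no-cell controls.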

CAOV3 = assay: Primary qHTS to identify gynecologic anti-cancer compounds using libraries of approved drugs and bioactive compounds (AID 1345084); settings: Gynecologic cancer cell panel viability, ATPlite luminescence, 48 h; series mostly up to 57.5 µM; also: nearly all actives have a fitted effect of over 55% in size; also: potency is read from the fitted curve at half-maximal effect
In short: as §2

CC1(C(=O)Nc2ccc(F)nc2)CCCN1c1nc(Nc2cc(C3CC3)[nH]n2)c2cccn2n1 (centres undefined)
inactive: Potency (C33A) | Potency (Es-2)
active: Potency (CRL-7250) 8.2 µM | Potency (HEK293) 5.17 µM | Potency (HaCat [1]) 2.06 µM | Potency (NIH3T3) 4.61 µM | Potency (Hek293T) 5.01 µM | Potency (OV90) 3.55 µM

C=CC(=O)Nc1ccc(CN2C(=O)N(c3cc(OC)cc(OC)c3)Cc3cnc(Nc4ccc(N5CCN(C)CC5)cc4)nc32)cc1
inactive: Potency (Es-2) | Potency (Hek293T) | Potency (OV90) | Potency (PA-1)
active: Potency (CRL-7250) 0.411 µM | Potency (HEK293) 11.6 µM | Potency (HaCat [1]) 5.17 µM | Potency (NIH3T3) 8.2 µM | Potency (CASKI) 14.1 µM | Potency (SKOV3) 15.8 µM

Cc1ccc(C(=O)Nc2ccc(CN3CCN(C)CC3)c(C(F)(F)F)c2)cc1C#Cc1cnc2[nH]ncc2c1
active: Potency (CRL-7250) 0.058 µM | Potency (HEK293) 5.8 µM | Potency (HaCat [1]) 1.64 µM | Potency (NIH3T3) 0.58 µM | Potency (OV90) 3.16 µM

COC(C)(C)CCn1nc(Nc2c(C)cccc2C)c2cnc(Nc3ccc(OCCN4CCCC4)c(F)c3)nc21
active: Potency (CRL-7250) 1.16 µM | Potency (HEK293) 7.31 µM | Potency (HaCat [1]) 1.3 µM | Potency (NIH3T3) 0.411 µM | Potency (Es-2) 15.8 µM | Potency (OV90) 14.1 µM | Potency (PA-1) 2.82 µM | Potency (SKOV3) 15.8 µM

CCCC1(CCC)CCC2(CCN(CCCN(CC)CC)C2)CC1
active: Potency (CRL-7250) 4.11 µM | Potency (HEK293) 1.84 µM | Potency (HaCat [1]) 4.61 µM | Potency (NIH3T3) 3.66 µM | Potency (C33A) 6.31 µM | Potency (CASKI) 8.91 µM | Potency (Es-2) 10 µM | Potency (HeLa) 7.08 µM | Potency (Hek293T) 8.91 µM | Potency (JEG-3) 5.62 µM | Potency (OV90) 7.08 µM | Potency (PA-1) 5.01 µM | Potency (SKOV3) 7.94 µM

Cc1[nH]c(/C=C2\C(=O)Nc3ccc(S(=O)(=O)N(C)c4cccc(Cl)c4)cc32)c(C)c1C(=O)N1CCN(C)CC1
active: Potency (HEK293) 6.51 µM | Potency (CAOV3) 25.1 µM
inactive: outcome (CRL-7250) | outcome (HaCat [1]) | outcome (HACAT [2]) | Potency (C33A) | Potency (CASKI) | Potency (Es-2) | Potency (HeLa) | Potency (Hek293T) | Potency (JEG-3) | Potency (OV90) | Potency (PA-1) | Potency (SKOV3)

COc1cc(O)c2c(c1)C1OC1C[C@H](O)[C@H](O)C(=O)/C=C\C[C@H](C)OC2=O (some centres undefined)
active: Potency (CRL-7250) 20.6 µM | Potency (HEK293) 3.66 µM | Potency (HaCat [1]) 8.2 µM | Potency (NIH3T3) 2.06 µM
inactive: Potency (HeLa) | Potency (SKOV3)

C=C1C(=O)O[C@@H]2C3C(=C(C)[C@@H](O)[C@@H](OC(=O)/C(=C/C)COC(C)=O)[C@@H]12)C(=O)[C@H]1O[C@@]31C (some centres undefined)
inactive: Potency (HeLa) | Potency (OV90)
active: Potency (CRL-7250) 6.32 µM | Potency (HEK293) 1 µM | Potency (HaCat [1]) 3.17 µM | Potency (NIH3T3) 2.24 µM | Potency (CAOV3) 8.91 µM | Potency (Es-2) 8.91 µM | Potency (Hek293T) 7.94 µM | Potency (PA-1) 8.91 µM

Cc1cccc(-c2[nH]ncc2-c2ccnc3ccccc23)n1
inactive: max response (CRL-7250) -17.2% | max response (HEK293) -23.7% | outcome (HaCat [1]) | outcome (HACAT [2]) | Potency (C33A) | Potency (CAOV3) | Potency (CASKI) | Potency (Es-2) | Potency (HeLa) | Potency (Hek293T) | Potency (JEG-3) | Potency (PA-1) | Potency (SKOV3)

COc1ccc(N(C(=O)Nc2c(C)cccc2C)c2cc(Nc3ccc(N4CCN(C)CC4)cc3)ncn2)c(OC)c1
active: Potency (CRL-7250) 2.91 µM | Potency (HEK293) 14.6 µM | Potency (HaCat [1]) 7.31 µM | Potency (NIH3T3) 2.06 µM | Potency (SKOV3) 25.1 µM
inactive: Potency (C33A) | Potency (CASKI) | Potency (Es-2) | Potency (HeLa) | Potency (JEG-3)

COC(=O)N1CCC(n2ncc3c(N4CCOCC4)nc(-c4ccc(NC(=O)NC5CC5)cc4)nc32)CC1
inactive: Potency (JEG-3)
active: Potency (CRL-7250) 0.259 µM | Potency (HEK293) 0.291 µM | Potency (HaCat [1]) 6.51 µM | Potency (NIH3T3) 0.651 µM | Potency (Hek293T) 0.631 µM | Potency (OV90) 0.501 µM | Potency (PA-1) 1.41 µM

O=S(=O)(Nc1cc(Cl)c(Oc2cnc3ccccc3c2)c(Cl)c1)c1ccc(Cl)cc1Cl
inactive: outcome (CRL-7250) | max response (HEK293) -18.7% | outcome (HaCat [1]) | outcome (HACAT [2]) | Potency (C33A) | Potency (CAOV3) | Potency (CASKI) | Potency (Es-2) | Potency (HeLa) | Potency (Hek293T) | Potency (JEG-3) | Potency (OV90) | Potency (PA-1) | Potency (SKOV3)

CCc1c[nH]c2ncnc(N3CC[C@](N)(CNC(=O)c4ccc(F)cc4F)C3)c12
active: Potency (HEK293) 1.16 µM | Potency (Hek293T) 1.41 µM
inactive: max response (CRL-7250) -13.8% | max response (HaCat [1]) -5.86% | max response (NIH3T3) 4.64% | Potency (CAOV3) | Potency (CASKI) | Potency (Es-2) | Potency (HeLa) | Potency (JEG-3)
